Measured values: article PMC7862700, “An all-to-all approach to the identification of sequence-specific readers for epigenetic DNA modifications on cytosine”

What was measured:
Assay in all cases: DAPPL (digital affinity profiling via proximity ligation, sequencing); 10 mM Tris-HCl pH 7.5, 50 mM NaCl, 1 mM DTT, 4% glycerol, room temperature, 30 min; GST-TFs on glutathione beads, 16-mer random dsDNA library, 0.1% formaldehyde crosslink after washing; high values mean tight binding
[1] = target: T1, FLI1 (Homo sapiens, UniProt Q01543 1-452); conditions: protein: recombinant; tags: N-terminal GST; dsDNA, one strand shown
T1 sequence: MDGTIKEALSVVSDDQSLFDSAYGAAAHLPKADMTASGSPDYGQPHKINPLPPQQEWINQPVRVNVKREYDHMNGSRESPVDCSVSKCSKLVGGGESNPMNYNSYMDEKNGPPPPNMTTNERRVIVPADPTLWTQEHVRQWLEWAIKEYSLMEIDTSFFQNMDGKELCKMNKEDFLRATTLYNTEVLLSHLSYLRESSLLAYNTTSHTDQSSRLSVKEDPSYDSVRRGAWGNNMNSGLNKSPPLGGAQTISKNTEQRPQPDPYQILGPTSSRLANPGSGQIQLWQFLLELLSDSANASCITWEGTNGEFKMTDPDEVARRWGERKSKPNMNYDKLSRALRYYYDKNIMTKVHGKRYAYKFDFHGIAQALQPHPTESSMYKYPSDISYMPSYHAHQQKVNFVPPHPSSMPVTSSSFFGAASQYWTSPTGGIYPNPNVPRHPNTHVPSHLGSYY
Method in brief: (§1)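 Human transcription factors were made in yeast as GST fusions, captured on glutathione beads and barcoded with DNA. With a tag-only sample included, the pool was incubated with 200 nmole of a random double-stranded 16-mer DNA library in Tris/NaCl/DTT/glycerol buffer at room temperature for 30 min, then crosslinked with 0.1% formaldehyde after washing, ligated by proximity, amplified and sequenced. For binding signal, each hexamer's read frequency for a factor is divided by its frequency for the tag-only sample.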

[2] = target: T2, ELK1 (Homo sapiens, UniProt P19419 1-428); conditions: protein: recombinant; tags: N-terminal GST; dsDNA, one strand shown
T2 sequence: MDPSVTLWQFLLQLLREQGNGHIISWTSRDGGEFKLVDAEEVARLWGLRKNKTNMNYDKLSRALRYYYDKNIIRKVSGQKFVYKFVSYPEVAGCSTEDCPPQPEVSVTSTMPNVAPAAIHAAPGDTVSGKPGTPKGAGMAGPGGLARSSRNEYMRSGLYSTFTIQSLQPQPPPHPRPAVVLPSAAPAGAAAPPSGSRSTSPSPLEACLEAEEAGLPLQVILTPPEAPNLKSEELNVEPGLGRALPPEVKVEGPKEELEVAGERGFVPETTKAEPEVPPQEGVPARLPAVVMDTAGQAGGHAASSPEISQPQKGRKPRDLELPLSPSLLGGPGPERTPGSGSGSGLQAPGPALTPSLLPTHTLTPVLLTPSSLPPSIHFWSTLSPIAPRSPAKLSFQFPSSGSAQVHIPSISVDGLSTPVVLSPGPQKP
Method in brief: as §1

[3] = target: T3, GABPA (Homo sapiens, UniProt Q06546 1-454); conditions: protein: recombinant; tags: N-terminal GST; dsDNA, one strand shown
T3 sequence: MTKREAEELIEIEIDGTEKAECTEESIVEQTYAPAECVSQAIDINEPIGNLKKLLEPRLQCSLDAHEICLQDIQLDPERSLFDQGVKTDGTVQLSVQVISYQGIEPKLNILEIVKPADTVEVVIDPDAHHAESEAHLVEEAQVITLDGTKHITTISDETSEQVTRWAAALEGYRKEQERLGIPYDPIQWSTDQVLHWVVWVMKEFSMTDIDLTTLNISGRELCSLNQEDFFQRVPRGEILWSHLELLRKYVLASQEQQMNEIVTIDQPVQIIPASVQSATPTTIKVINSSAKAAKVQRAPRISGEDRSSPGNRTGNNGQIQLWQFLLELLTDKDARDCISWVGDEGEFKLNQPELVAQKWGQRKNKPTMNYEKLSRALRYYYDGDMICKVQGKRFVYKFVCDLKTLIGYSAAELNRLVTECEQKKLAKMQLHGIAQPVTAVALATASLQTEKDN
Method in brief: as §1

[4] = target: T4, ERG (Homo sapiens, UniProt P11308 1-479); conditions: protein: recombinant; tags: N-terminal GST; dsDNA, one strand shown
T4 sequence: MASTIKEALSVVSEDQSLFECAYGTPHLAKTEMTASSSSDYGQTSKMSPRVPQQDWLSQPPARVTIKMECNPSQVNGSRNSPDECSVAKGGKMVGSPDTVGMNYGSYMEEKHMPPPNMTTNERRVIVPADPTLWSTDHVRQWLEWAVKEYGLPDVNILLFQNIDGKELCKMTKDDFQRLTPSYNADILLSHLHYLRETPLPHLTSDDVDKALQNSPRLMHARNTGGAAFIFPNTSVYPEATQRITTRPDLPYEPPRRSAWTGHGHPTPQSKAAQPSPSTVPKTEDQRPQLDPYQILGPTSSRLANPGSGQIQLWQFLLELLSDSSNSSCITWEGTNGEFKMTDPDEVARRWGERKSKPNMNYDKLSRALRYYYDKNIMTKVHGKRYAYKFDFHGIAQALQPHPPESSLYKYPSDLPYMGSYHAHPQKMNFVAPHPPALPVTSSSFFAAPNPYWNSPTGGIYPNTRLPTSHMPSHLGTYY
Method in brief: as §1

[5] = target: ELF1 (Homo sapiens, UniProt P32519 1-619); conditions: protein: recombinant; tags: N-terminal GST; dsDNA, one strand shown
Sequence of ELF1 (P32519 whole entry): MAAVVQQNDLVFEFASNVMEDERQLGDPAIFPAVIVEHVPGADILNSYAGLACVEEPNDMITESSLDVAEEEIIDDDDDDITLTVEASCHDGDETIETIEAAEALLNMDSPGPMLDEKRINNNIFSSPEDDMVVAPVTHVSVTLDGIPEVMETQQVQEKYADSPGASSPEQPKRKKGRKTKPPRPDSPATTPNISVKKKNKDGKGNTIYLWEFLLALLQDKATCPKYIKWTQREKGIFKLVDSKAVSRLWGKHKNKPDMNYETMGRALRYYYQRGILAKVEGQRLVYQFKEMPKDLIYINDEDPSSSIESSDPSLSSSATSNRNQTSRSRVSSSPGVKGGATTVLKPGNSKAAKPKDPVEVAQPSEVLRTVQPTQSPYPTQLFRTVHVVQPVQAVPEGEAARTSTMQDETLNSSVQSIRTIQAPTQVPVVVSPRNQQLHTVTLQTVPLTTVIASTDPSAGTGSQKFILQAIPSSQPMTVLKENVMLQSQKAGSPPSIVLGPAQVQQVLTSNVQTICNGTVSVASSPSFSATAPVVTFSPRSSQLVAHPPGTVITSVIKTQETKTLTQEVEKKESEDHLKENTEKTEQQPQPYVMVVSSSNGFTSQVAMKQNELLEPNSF
Method in brief: as §1

[6] = target: T5, EHF (Homo sapiens, UniProt Q9NZC4 1-300); conditions: protein: recombinant; tags: N-terminal GST; dsDNA, one strand shown
T5 sequence: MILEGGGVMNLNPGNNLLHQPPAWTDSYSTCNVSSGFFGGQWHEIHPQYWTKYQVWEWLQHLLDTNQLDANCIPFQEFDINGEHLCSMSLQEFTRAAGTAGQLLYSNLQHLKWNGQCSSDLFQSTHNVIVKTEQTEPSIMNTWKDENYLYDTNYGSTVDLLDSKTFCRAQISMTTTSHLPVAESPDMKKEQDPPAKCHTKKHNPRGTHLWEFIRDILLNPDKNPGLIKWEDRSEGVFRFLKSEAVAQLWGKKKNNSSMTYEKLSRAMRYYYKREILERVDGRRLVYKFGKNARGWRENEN
Method in brief: as §1

[7] = target: SPI1 (Homo sapiens, UniProt P17947 1-270); conditions: protein: recombinant; tags: N-terminal GST; dsDNA, one strand shown
Method in brief: as §1

[8] = target: SPIB (Homo sapiens, UniProt Q01892 1-262); conditions: protein: recombinant; tags: N-terminal GST; dsDNA, one strand shown
Sequence of SPIB (Q01892 whole entry): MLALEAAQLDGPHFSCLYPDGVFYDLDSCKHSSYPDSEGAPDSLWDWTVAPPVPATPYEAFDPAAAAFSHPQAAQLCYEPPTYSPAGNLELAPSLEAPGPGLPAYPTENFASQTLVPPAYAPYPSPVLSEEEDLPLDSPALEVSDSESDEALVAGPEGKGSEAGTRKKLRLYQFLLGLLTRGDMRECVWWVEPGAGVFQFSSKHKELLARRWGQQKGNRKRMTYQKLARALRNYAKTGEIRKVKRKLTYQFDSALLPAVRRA
Method in brief: as §1

[9] = target: T6, ELK3 (Homo sapiens, UniProt P41970 1-407); conditions: protein: recombinant; tags: N-terminal GST; dsDNA, one strand shown
T6 sequence: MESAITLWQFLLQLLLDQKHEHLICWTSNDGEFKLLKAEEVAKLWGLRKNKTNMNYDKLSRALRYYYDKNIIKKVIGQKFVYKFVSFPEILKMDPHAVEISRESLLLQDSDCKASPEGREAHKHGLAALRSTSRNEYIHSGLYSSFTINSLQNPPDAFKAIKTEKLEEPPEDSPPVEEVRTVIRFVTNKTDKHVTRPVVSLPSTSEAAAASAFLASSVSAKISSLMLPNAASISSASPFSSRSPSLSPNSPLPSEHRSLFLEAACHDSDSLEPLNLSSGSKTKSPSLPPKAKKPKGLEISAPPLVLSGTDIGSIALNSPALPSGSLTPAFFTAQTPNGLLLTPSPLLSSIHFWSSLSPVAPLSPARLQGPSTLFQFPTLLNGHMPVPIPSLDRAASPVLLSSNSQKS
Method in brief: as §1

[10] = target: T7, FEV (Homo sapiens, UniProt Q99581 1-238); conditions: protein: recombinant; tags: N-terminal GST; dsDNA, one strand shown
T7 sequence: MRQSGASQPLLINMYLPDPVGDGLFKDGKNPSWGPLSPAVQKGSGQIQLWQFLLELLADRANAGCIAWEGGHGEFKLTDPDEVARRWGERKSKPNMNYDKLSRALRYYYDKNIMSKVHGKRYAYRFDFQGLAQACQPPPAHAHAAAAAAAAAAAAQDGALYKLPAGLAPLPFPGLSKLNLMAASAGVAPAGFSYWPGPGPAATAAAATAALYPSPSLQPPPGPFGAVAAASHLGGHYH
Method in brief: as §1

[11] = target: ETV5 (Homo sapiens, UniProt P41161 1-510); conditions: protein: recombinant; tags: N-terminal GST; dsDNA, one strand shown
Sequence of ETV5 (P41161 whole entry): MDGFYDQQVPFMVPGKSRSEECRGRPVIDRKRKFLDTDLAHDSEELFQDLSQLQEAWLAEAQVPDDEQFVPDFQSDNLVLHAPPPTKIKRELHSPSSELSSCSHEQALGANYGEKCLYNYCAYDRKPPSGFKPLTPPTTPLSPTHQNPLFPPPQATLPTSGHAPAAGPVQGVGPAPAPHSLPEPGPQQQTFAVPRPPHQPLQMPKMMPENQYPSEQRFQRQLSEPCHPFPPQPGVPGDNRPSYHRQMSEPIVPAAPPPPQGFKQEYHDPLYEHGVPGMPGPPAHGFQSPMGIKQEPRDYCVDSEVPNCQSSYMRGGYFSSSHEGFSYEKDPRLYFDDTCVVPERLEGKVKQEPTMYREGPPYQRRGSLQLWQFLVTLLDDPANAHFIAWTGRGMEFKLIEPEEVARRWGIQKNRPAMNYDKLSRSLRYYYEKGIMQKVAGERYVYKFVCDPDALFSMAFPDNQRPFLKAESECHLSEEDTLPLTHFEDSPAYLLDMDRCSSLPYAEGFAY
Method in brief: as §1

[12] = target: HSF1 (Homo sapiens, UniProt Q00613 1-529); conditions: protein: recombinant; tags: N-terminal GST; chain copies: 3; dsDNA, one strand shown
Sequence of HSF1 (Q00613 whole entry): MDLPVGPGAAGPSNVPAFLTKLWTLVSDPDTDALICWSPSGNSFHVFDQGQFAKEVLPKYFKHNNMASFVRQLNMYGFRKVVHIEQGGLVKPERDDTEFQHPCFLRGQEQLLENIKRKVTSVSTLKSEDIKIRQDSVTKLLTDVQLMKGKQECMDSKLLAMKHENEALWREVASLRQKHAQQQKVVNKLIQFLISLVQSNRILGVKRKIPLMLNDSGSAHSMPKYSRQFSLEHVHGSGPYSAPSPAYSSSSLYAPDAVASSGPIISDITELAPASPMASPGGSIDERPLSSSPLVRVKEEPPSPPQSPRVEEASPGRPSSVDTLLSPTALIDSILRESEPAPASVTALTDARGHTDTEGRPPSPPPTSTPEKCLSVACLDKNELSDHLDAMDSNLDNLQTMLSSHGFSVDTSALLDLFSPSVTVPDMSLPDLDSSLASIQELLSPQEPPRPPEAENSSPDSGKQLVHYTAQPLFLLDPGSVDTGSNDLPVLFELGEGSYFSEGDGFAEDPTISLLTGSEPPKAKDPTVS
Method in brief: as §1

[13] = target: T8, SPIC (Homo sapiens, UniProt Q8N5J4 1-248); conditions: protein: recombinant; tags: N-terminal GST; dsDNA, one strand shown
T8 sequence: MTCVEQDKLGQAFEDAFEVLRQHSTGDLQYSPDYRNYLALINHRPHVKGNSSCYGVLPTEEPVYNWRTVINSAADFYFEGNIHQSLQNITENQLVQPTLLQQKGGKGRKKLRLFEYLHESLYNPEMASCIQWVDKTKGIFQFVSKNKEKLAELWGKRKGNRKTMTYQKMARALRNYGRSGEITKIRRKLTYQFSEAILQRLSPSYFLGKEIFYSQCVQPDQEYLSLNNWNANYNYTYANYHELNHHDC
Method in brief: as §1

[14] = target: ELF4 (Homo sapiens, UniProt Q99607 1-663); conditions: protein: recombinant; tags: N-terminal GST; dsDNA, one strand shown
Sequence of ELF4 (Q99607 whole entry): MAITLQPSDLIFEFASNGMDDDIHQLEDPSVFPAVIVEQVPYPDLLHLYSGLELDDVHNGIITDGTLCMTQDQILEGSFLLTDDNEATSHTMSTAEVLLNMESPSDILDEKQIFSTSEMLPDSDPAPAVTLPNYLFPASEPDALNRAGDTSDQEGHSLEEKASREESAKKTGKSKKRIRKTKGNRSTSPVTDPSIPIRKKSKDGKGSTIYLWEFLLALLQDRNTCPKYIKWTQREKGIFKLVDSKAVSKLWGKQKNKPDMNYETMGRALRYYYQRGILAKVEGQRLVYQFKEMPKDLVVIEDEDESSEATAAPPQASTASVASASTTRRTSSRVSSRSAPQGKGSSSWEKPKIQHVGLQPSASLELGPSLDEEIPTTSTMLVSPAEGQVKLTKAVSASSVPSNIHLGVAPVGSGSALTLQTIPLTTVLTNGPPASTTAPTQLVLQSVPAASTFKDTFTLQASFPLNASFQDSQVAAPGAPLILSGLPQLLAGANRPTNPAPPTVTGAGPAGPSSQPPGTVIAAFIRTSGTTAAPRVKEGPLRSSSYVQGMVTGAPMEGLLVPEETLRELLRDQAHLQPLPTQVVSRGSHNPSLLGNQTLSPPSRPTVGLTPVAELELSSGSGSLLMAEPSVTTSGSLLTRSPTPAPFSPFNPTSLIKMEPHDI
Method in brief: as §1

[15] = target: T9, ELK4 (Homo sapiens, UniProt P28324-2 1-405); conditions: protein: recombinant; tags: N-terminal GST; dsDNA, one strand shown
T9 sequence: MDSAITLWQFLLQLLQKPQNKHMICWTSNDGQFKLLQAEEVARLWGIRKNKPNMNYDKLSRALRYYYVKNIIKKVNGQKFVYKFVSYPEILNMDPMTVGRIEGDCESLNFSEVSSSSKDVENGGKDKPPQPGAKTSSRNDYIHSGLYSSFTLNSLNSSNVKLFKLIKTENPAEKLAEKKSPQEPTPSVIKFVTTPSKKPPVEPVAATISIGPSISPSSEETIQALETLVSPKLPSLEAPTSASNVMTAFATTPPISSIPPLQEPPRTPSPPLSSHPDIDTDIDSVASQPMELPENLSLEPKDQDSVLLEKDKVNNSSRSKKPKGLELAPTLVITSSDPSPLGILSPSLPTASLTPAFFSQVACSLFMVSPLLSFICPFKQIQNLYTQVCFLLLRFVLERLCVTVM
Method in brief: as §1

[16] = target: T10, ETV2 (Homo sapiens, UniProt O00321 1-342); conditions: protein: recombinant; tags: N-terminal GST; dsDNA, one strand shown
T10 sequence: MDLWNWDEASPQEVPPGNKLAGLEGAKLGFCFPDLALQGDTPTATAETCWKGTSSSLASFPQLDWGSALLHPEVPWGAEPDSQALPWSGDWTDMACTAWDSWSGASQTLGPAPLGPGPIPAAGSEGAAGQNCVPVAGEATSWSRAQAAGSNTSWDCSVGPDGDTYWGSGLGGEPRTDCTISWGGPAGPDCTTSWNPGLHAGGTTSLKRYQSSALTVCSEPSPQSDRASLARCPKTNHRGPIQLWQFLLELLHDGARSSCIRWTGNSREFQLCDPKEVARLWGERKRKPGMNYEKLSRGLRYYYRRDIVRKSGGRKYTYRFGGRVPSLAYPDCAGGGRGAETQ
Method in brief: as §1

[17] = target: T11, ELF3 (Homo sapiens, UniProt P78545 1-371); conditions: protein: recombinant; tags: N-terminal GST; dsDNA, one strand shown
T11 sequence: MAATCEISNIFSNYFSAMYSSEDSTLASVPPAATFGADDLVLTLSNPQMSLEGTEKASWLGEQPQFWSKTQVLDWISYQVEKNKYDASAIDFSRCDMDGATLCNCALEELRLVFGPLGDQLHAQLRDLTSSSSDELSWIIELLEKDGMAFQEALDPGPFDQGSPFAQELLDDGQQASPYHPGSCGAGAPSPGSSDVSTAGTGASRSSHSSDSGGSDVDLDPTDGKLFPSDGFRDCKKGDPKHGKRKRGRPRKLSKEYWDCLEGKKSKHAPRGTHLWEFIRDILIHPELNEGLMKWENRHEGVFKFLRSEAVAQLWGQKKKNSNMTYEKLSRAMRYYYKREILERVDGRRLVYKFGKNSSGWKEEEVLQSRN
Method in brief: as §1

[18] = target: CRX (Homo sapiens, UniProt O43186 1-299); conditions: protein: recombinant; tags: N-terminal GST; dsDNA, one strand shown
Sequence of CRX (O43186 whole entry): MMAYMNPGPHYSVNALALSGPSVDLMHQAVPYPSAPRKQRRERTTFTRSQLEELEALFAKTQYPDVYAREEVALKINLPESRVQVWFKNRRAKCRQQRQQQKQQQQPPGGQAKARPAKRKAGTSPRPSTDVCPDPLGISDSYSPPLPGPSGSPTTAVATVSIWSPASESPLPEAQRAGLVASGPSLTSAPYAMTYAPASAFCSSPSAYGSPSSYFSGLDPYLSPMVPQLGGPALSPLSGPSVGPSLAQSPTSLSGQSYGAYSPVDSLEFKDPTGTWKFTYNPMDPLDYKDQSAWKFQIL
Method in brief: as §1

[19] = target: ETV1 (Homo sapiens, UniProt P50549 1-477); conditions: protein: recombinant; tags: N-terminal GST; dsDNA, one strand shown
Sequence of ETV1 (P50549 whole entry): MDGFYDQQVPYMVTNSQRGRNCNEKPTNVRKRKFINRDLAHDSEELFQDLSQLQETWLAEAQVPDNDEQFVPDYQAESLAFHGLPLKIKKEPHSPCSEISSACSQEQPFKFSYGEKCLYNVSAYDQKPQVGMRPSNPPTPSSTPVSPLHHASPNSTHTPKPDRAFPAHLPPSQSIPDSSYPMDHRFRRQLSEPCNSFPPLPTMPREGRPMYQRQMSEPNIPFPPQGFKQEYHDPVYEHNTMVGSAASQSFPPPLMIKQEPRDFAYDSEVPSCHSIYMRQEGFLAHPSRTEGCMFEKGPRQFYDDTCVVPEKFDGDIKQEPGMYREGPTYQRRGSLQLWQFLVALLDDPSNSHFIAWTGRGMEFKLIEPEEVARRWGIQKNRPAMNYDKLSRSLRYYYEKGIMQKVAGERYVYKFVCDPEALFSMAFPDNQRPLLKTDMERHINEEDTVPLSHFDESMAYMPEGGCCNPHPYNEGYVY
Method in brief: as §1

Q: What does the source list for AGCACT?
A: binding signal [1]: 1.38 fold enrichment (6-mer frequency, TF over GST control); binding signal [2]: 1.52 fold enrichment (6-mer frequency, TF over GST control); binding signal [3]: 1.41 fold enrichment (6-mer frequency, TF over GST control); binding signal [4]: 1.48 fold enrichment (6-mer frequency, TF over GST control); binding signal [5]: 1.4 fold enrichment (6-mer frequency, TF over GST control); binding signal [6]: 1.36 fold enrichment (6-mer frequency, TF over GST control); binding signal [7]: 1.4 fold enrichment (6-mer frequency, TF over GST control); binding signal [8]: 1.44 fold enrichment (6-mer frequency, TF over GST control); binding signal [9]: 1.62 fold enrichment (6-mer frequency, TF over GST control); binding signal [10]: 1.51 fold enrichment (6-mer frequency, TF over GST control); binding signal [11]: 1.37 fold enrichment (6-mer frequency, TF over GST control); binding signal [12]: 1.19 fold enrichment (6-mer frequency, TF over GST control); binding signal [13]: 1.32 fold enrichment (6-mer frequency, TF over GST control); binding signal [14]: 1.44 fold enrichment (6-mer frequency, TF over GST control); binding signal [15]: 1.31 fold enrichment (6-mer frequency, TF over GST control); binding signal [16]: 1.46 fold enrichment (6-mer frequency, TF over GST control); binding signal [17]: 1.26 fold enrichment (6-mer frequency, TF over GST control); binding signal [18]: 1.18 fold enrichment (6-mer frequency, TF over GST control); binding signal [19]: 1.36 fold enrichment (6-mer frequency, TF over GST control)
